Tests used:
Experiment in all cases: PBM binding z-score (relative to random genomic background probes); higher = stronger binding; sequences stand for … in GC…GCGATTGACAGCGTAGAATGAAGG
[1] = tested on: PPARg:RXRa DBDmut IVT, anti-RXR (DBD mutation: RXRa K156A/R161A, NR concentration 270 nM, RXRa partner concentration 90 nM)
Procedure, shortened: (§1)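 Binding z-scores take random background probes as their reference. They come from custom Agilent 4×180K protein-binding microarrays incubated 1 h with ligand-free nuclear receptor dimers, with antibodies against each partner (one per run) detecting binding. Scanned fluorescence was regression-normalized.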

[2] = tested on: PPARg:RXRa IVT, anti-PPARg (NR concentration 270 nM, RXRa partner concentration 90 nM)
Procedure, shortened: as §1

[3] = tested on: PPARg DBDmut:RXRa IVT, anti-PPARg (DBD mutation: PPARg1 K132A/R137A, NR concentration 270 nM, RXRa partner concentration 90 nM)
Procedure, shortened: as §1

[4] = tested on: PPARg DBDmut IVT, anti-PPARg (DBD mutation: PPARg1 K132A/R137A, NR concentration 270 nM)
Procedure, shortened: as §1

[5] = tested on: PPARg homodimer (NR concentration 180 nM)
Procedure, shortened: as §1

[6] = tested on: PXR:RXRa (NR concentration 270 nM, RXRa partner concentration 90 nM)
Procedure, shortened: as §1

[7] = tested on: PXR homodimer (NR concentration 270 nM)
Procedure, shortened: as §1

[8] = tested on: RARa:RXR (NR concentration 270 nM, RXRa partner concentration 90 nM)
Procedure, shortened: as §1

[9] = tested on: RARa homodimer (NR concentration 270 nM)
Procedure, shortened: as §1

[10] = tested on: RARb:RXRa (NR concentration 270 nM, RXRa partner concentration 90 nM)
Procedure, shortened: as §1

TCGAGTAGGTTAGTCGGGGCATTCCGCCAACATA
PBM binding z-score [1]: 2.34 | PBM binding z-score [2]: 2 | PBM binding z-score [3]: -0.206 | PBM binding z-score [4]: -0.88 | PBM binding z-score [5]: -0.0815 | PBM binding z-score [6]: 0.0285 | PBM binding z-score [7]: -0.57 | PBM binding z-score [8]: 0.175 | PBM binding z-score [9]: -0.691 | PBM binding z-score [10]: 0.585

AGAACGAGGGCACGCTGAGTTGATCGCAGAGTAG
PBM binding z-score [1]: 4.59 | PBM binding z-score [2]: 4.13 | PBM binding z-score [3]: 0.408 | PBM binding z-score [4]: -0.362 | PBM binding z-score [5]: -0.239 | PBM binding z-score [6]: 1.53 | PBM binding z-score [7]: 0.103 | PBM binding z-score [8]: 0.735 | PBM binding z-score [9]: -1.04 | PBM binding z-score [10]: 2.57

CGGCCAAGGTCAGAGAGGTCAGTGAATGCCGAGT
PBM binding z-score [1]: 3.09 | PBM binding z-score [2]: 3.49 | PBM binding z-score [3]: -0.798 | PBM binding z-score [4]: -1.36 | PBM binding z-score [5]: 3.78 | PBM binding z-score [6]: 5.99 | PBM binding z-score [7]: 12 | PBM binding z-score [8]: 5.43 | PBM binding z-score [9]: 1.18 | PBM binding z-score [10]: 5.21

CGAACTAGGTCCAGGACAGTGAATCTCCGCACGC
PBM binding z-score [1]: 2.08 | PBM binding z-score [2]: 0.856 | PBM binding z-score [3]: -0.489 | PBM binding z-score [4]: -1.24 | PBM binding z-score [5]: -0.302 | PBM binding z-score [6]: -0.535 | PBM binding z-score [7]: -0.312 | PBM binding z-score [8]: -0.417 | PBM binding z-score [9]: -0.0938 | PBM binding z-score [10]: 0.00636

CGTCCAAGGTCAGTGCTAGGTCAGTGAAAGCATT
PBM binding z-score [1]: 2.24 | PBM binding z-score [2]: 2.77 | PBM binding z-score [3]: -0.328 | PBM binding z-score [4]: -1.29 | PBM binding z-score [5]: 3.27 | PBM binding z-score [6]: 3.4 | PBM binding z-score [7]: 0.647 | PBM binding z-score [8]: 4.37 | PBM binding z-score [9]: 0.898 | PBM binding z-score [10]: 4.79

CTCGAAAAGTCGGTTGAGGTGAGTATACGGATAA
PBM binding z-score [1]: -0.249 | PBM binding z-score [2]: 0.59 | PBM binding z-score [3]: -0.0972 | PBM binding z-score [4]: -0.5 | PBM binding z-score [5]: 0.0605 | PBM binding z-score [6]: -0.0703 | PBM binding z-score [7]: -0.0272 | PBM binding z-score [8]: 1.45 | PBM binding z-score [9]: 0.0114 | PBM binding z-score [10]: 0.371

TCATATAGGTAATACAGGTCAAAGTCGGCATCTA
PBM binding z-score [1]: 4.69 | PBM binding z-score [2]: 4.55 | PBM binding z-score [3]: 2.09 | PBM binding z-score [4]: 2.09 | PBM binding z-score [5]: 2.8 | PBM binding z-score [6]: 3.34 | PBM binding z-score [7]: 1.5 | PBM binding z-score [8]: 3.94 | PBM binding z-score [9]: 2.09 | PBM binding z-score [10]: 2.49

ACTTACGGGTCAACGAGGATATAGCACGCGTATA
PBM binding z-score [1]: 3.44 | PBM binding z-score [2]: 3.76 | PBM binding z-score [3]: 1.49 | PBM binding z-score [4]: 1.58 | PBM binding z-score [5]: 2.26 | PBM binding z-score [6]: 3.34 | PBM binding z-score [7]: 0.678 | PBM binding z-score [8]: 4.19 | PBM binding z-score [9]: 1.35 | PBM binding z-score [10]: 3.88

TCTATTAGTTGATTAGGGCAATCGAAACAGCGGA
PBM binding z-score [1]: 2.23 | PBM binding z-score [2]: 1.29 | PBM binding z-score [3]: 0.785 | PBM binding z-score [4]: 0.869 | PBM binding z-score [5]: 1.1 | PBM binding z-score [6]: 0.568 | PBM binding z-score [7]: 0.192 | PBM binding z-score [8]: 0.781 | PBM binding z-score [9]: 1.56 | PBM binding z-score [10]: 0.778

TCTCAGAGGACACGAAGGTCAGAGCTTTCCAGAG
PBM binding z-score [1]: 1.91 | PBM binding z-score [2]: 1.5 | PBM binding z-score [3]: -0.856 | PBM binding z-score [4]: -1.02 | PBM binding z-score [5]: 1.11 | PBM binding z-score [6]: 2.05 | PBM binding z-score [7]: 0.954 | PBM binding z-score [8]: 2.02 | PBM binding z-score [9]: -0.195 | PBM binding z-score [10]: 3.78

TCATATAGGTAAAGGTGAATGTCGAACGATATGA
PBM binding z-score [1]: 3.9 | PBM binding z-score [2]: 4.33 | PBM binding z-score [3]: 0.991 | PBM binding z-score [4]: 1.7 | PBM binding z-score [5]: 1.02 | PBM binding z-score [6]: 0.695 | PBM binding z-score [7]: 0.181 | PBM binding z-score [8]: 1.46 | PBM binding z-score [9]: 0.501 | PBM binding z-score [10]: 1.87

GCTATTAGTTTAAAGGGCAACCGAATGATTCTCG
PBM binding z-score [1]: 1.27 | PBM binding z-score [2]: 1.31 | PBM binding z-score [3]: 0.587 | PBM binding z-score [4]: 0.575 | PBM binding z-score [5]: 1.43 | PBM binding z-score [6]: 1.09 | PBM binding z-score [7]: 0.349 | PBM binding z-score [8]: 1.28 | PBM binding z-score [9]: 0.262 | PBM binding z-score [10]: 2.09

CGTCCAAGGTCATGGTCAGTGAAAGAGACTCGAA
PBM binding z-score [1]: 3.19 | PBM binding z-score [2]: 3.62 | PBM binding z-score [3]: 0.127 | PBM binding z-score [4]: 0.155 | PBM binding z-score [5]: 3.09 | PBM binding z-score [6]: 3.98 | PBM binding z-score [7]: 0.701 | PBM binding z-score [8]: 4.83 | PBM binding z-score [9]: 1.11 | PBM binding z-score [10]: 5.11

CGTCCAAGGTCAATGCTAGGTCAGGGAAAGCATT
PBM binding z-score [1]: 2.8 | PBM binding z-score [2]: 4.06 | PBM binding z-score [3]: -0.00201 | PBM binding z-score [4]: -0.912 | PBM binding z-score [5]: 3.8 | PBM binding z-score [6]: 4.55 | PBM binding z-score [7]: 0.675 | PBM binding z-score [8]: 5.55 | PBM binding z-score [9]: 0.824 | PBM binding z-score [10]: 5.31

CCTTACGGGTCACTCCAAGTTATAGCATCGGAGT
PBM binding z-score [1]: 3.33 | PBM binding z-score [2]: 3.23 | PBM binding z-score [3]: 0.816 | PBM binding z-score [4]: 0.0314 | PBM binding z-score [5]: 3.25 | PBM binding z-score [6]: 2.57 | PBM binding z-score [7]: 0.296 | PBM binding z-score [8]: 3.32 | PBM binding z-score [9]: 1.47 | PBM binding z-score [10]: 3.56

ATATGTAGGGTAAGGGTCATTCAGGTTGGTTCGC
PBM binding z-score [1]: 6.71 | PBM binding z-score [2]: 7.53 | PBM binding z-score [3]: 5.99 | PBM binding z-score [4]: 4.1 | PBM binding z-score [5]: 6.25 | PBM binding z-score [6]: 5.47 | PBM binding z-score [7]: 4.86 | PBM binding z-score [8]: 5.19 | PBM binding z-score [9]: 3.71 | PBM binding z-score [10]: 3.53

CCTTACGGGTCACTGACAGGTTAAAGCATTTGGA
PBM binding z-score [1]: 3.63 | PBM binding z-score [2]: 4.02 | PBM binding z-score [3]: 0.71 | PBM binding z-score [4]: 0.495 | PBM binding z-score [5]: 4.09 | PBM binding z-score [6]: 3.98 | PBM binding z-score [7]: 0.033 | PBM binding z-score [8]: 5.21 | PBM binding z-score [9]: 0.619 | PBM binding z-score [10]: 3.94

AGTCGAAGTTCATCTAGGTAACGTAAGATATGCT
PBM binding z-score [1]: 0.32 | PBM binding z-score [2]: 2.06 | PBM binding z-score [3]: 0.625 | PBM binding z-score [4]: 0.713 | PBM binding z-score [5]: 1.04 | PBM binding z-score [6]: 3.3 | PBM binding z-score [7]: 2.97 | PBM binding z-score [8]: 1.67 | PBM binding z-score [9]: 0.799 | PBM binding z-score [10]: 3.05

AATACAGGGTCAGTAGGCCAGAGTAGGTACGAAT
PBM binding z-score [1]: 3.22 | PBM binding z-score [2]: 4.8 | PBM binding z-score [3]: 1.82 | PBM binding z-score [4]: 0.929 | PBM binding z-score [5]: 1.97 | PBM binding z-score [6]: 1.86 | PBM binding z-score [7]: 0.246 | PBM binding z-score [8]: 2.94 | PBM binding z-score [9]: 1.18 | PBM binding z-score [10]: 3.92

TCTGCTAGGTCAACGATGGTCAACTAATCTGCTA
PBM binding z-score [1]: 4.51 | PBM binding z-score [2]: 4.3 | PBM binding z-score [3]: 0.357 | PBM binding z-score [4]: 0.326 | PBM binding z-score [5]: 1.75 | PBM binding z-score [6]: 2.4 | PBM binding z-score [7]: -0.851 | PBM binding z-score [8]: 2.39 | PBM binding z-score [9]: -0.654 | PBM binding z-score [10]: 4.12

ATACCAAGGTGATCGTGCGGTCGTTGATACTAAC
PBM binding z-score [1]: 0.367 | PBM binding z-score [2]: 0.959 | PBM binding z-score [3]: -0.0975 | PBM binding z-score [4]: -0.386 | PBM binding z-score [5]: -0.0029 | PBM binding z-score [6]: 0.16 | PBM binding z-score [7]: 0.0689 | PBM binding z-score [8]: -0.0765 | PBM binding z-score [9]: 0.173 | PBM binding z-score [10]: 0.748

GCTGCTAGGTCAGGTTCGTCAGCTAACGGGTACG
PBM binding z-score [1]: 3.23 | PBM binding z-score [2]: 2.23 | PBM binding z-score [3]: -0.735 | PBM binding z-score [4]: -0.897 | PBM binding z-score [5]: 0.459 | PBM binding z-score [6]: 0.538 | PBM binding z-score [7]: -0.243 | PBM binding z-score [8]: 0.887 | PBM binding z-score [9]: -0.894 | PBM binding z-score [10]: 3.17

GATACAGGGACAAGGCCAGAGTACGCGTATTGAT
PBM binding z-score [1]: 0.111 | PBM binding z-score [2]: 0.0816 | PBM binding z-score [3]: -0.754 | PBM binding z-score [4]: -0.819 | PBM binding z-score [5]: 0.187 | PBM binding z-score [6]: -0.396 | PBM binding z-score [7]: 0.236 | PBM binding z-score [8]: -0.445 | PBM binding z-score [9]: -0.566 | PBM binding z-score [10]: 0.943

CCTTCCGGGTCACGAGGTTATAGCACGACGAGCG
PBM binding z-score [1]: 5.56 | PBM binding z-score [2]: 6.43 | PBM binding z-score [3]: 0.639 | PBM binding z-score [4]: -0.0446 | PBM binding z-score [5]: 2.53 | PBM binding z-score [6]: 4.81 | PBM binding z-score [7]: 0.436 | PBM binding z-score [8]: 5.82 | PBM binding z-score [9]: 0.661 | PBM binding z-score [10]: 4.55

— the supplement of paper PMC6555819
